# PubChem BioAssay AID2069 (Sanford-Burnham Center for Chemical Genomics, 2009)
# The whole screen tested about 1,200 compounds, of which about 210 (18%) were called active. No stated cut-off is given here; in the data, active means inhibition above about 30%; inactive means the rest. Only a sample is shown.
# Assay: HTRF signal interference by compounds, confirmation, artefact control for SUMOylation inhibitor project, biochemical, uHTS (AID 2069)
# Conditions: HTRF interference counterscreen, fluorescence, at 35 µM, active compounds read high
row,SMILES,inhibition
1,COc1cccc(C(c2c(C)[nH]n(-c3ccccc3)c2=O)c2c(C)[nH]n(-c3ccccc3)c2=O)c1OC,-27.4% (inactive)
2,c1ccc2c3c(cc(N4CCOCC4)c2c1)OC1(N2CCOCC2)CCCCC1O3 (stereo not given),16% (inactive)
3,O=c1oc2cc(O)ccc2cc1-c1ccc(F)cc1,45.8% (active)
4,N=c1c(S(=O)(=O)c2ccc(Br)cc2)cc2c(=O)n3ccccc3nc2n1Cc1ccco1,-13.2% (inactive)
5,Cn1nccc1NC(=O)Nc1cccc(Cl)c1,42.6% (active)
6,Cc1ccc(C(=O)O)cc1-c1ccc(/C=C2\SC(=O)N(CC(=O)Nc3ccc4c(c3)OCO4)C2=O)o1,23.6% (inactive)
7,COc1ccc(N2C3=C(CC4=C2CCCC4=O)C(=O)CCC3)cc1,18.1% (inactive)
8,CCOC(=O)c1c(NC(=O)c2ccco2)n(C2CCCCC2)c2nc3ccccc3nc12,21.2% (inactive)
9,Cc1[nH][nH]c(=O)c1C(c1c(C)[nH][nH]c1=O)c1cn(Cc2ccc(F)cc2)c2ccccc12,-43.9% (inactive)
10,Cc1ccc(C2=NN(C(=O)CCC(=O)O)C(c3cn(-c4ccccc4)nc3-c3ccc(C)cc3)C2)cc1 (stereo not given),23.6% (inactive)
11,COc1ccc(OC)c(/C=N/NC(=O)CCc2ccc(O)c(O)c2)c1,17.9% (inactive)
12,Cc1nn(CC(=O)Nc2ccc(C(=O)N(C)C)cc2)c(=O)c2ccccc12,-0.95% (inactive)
13,COc1ccc(-c2nc3c(c(SCC(=O)Nc4cccc(O)c4)n2)Cc2c(CO)cnc(C)c2O3)cc1,-1.05% (inactive)
14,Cc1ccc(C(=O)NC(C)c2nc3ccccc3n2CC(=O)Nc2c(C)cc(C)cc2C)cc1 (stereo not given),25.5% (inactive)
15,OCCNC(=S)Nc1ccc2nsnc2c1,10.1% (inactive)
16,COc1ccc(Cc2n[nH]c(=S)n2NC(=O)Nc2ccc(Cl)c(Cl)c2)cc1,54.1% (active)
17,O=C(NCCc1ccccc1)c1ccc2nc(-c3ccco3)c(-c3ccco3)nc2c1,12.2% (inactive)
18,O=C(NNc1cc(N2CCCC2)nc(N2CCCC2)n1)c1ccc([N+](=O)[O-])cc1,-2.1% (inactive)
19,CNS(=O)(=O)c1ccc2nc(NC(=O)/C=C/c3ccco3)sc2c1,25.6% (inactive)
20,CC(=O)N1C(=S)NC(=O)/C1=C1/C(=O)N(CC(=O)Nc2cccc(C)c2)c2ccccc21,4.65% (inactive)
21,CCOc1ccc(NC(=S)Nc2cccc3ccccc23)cc1,-13.5% (inactive)
22,CCN(CC)CCOC(=O)c1ccc(N/C=C(/C#N)c2nc(-c3ccc(OC)c(OC)c3)cs2)cc1,6.75% (inactive)
23,O=C(N/N=C/c1ccc(O)c2ncccc12)c1cccc(Br)c1,-4.25% (inactive)

row,SMILES,inhibition
1,CC1CCCN(c2nc3ccccc3nc2C(C#N)S(=O)(=O)c2ccccc2)C1 (stereo not given),11.8% (inactive)
2,O=C(O)/C=C/C(=O)Nc1ccc2c(c1)NC(=O)CO2,-0.95% (inactive)
3,Cc1cc(/C=C2\C(=O)NN(c3ccccc3)C2=O)c(C)n1-c1ccccc1O,-1.5% (inactive)
4,COc1cc(/C=C2\C(=O)N(c3ccc(S(N)(=O)=O)cc3)N=C2C)ccc1OC(=O)c1ccco1,19.1% (inactive)
5,COc1cc(/C=C(\C#N)C(=O)Nc2cccc(C(=O)O)c2)ccc1OCc1ccc(Cl)cc1,19.7% (inactive)
6,CCOc1cc2c(C#N)c(N3CCOCC3)nc(N)c2c(N)n1,51.2% (active)
7,Oc1cccc(C=Nc2cccc3ccccc23)c1O,8.55% (inactive)
8,Cc1cc2oc(C(=O)Nc3ccc(S(=O)(=O)Nc4nccs4)cc3)cc(=O)c2cc1Cl,-9.2% (inactive)
9,CCOc1cc(/C=N/N=C(\N)c2nonc2N)cc(Br)c1OCc1cccc2ccccc12,0.3% (inactive)
10,O=C(O)CN1C(=O)/C(=C\c2cc([N+](=O)[O-])ccc2OCc2ccccc2Cl)SC1=S,8.45% (inactive)
11,O=[N+]([O-])c1cc(CN2CCN(c3cccc(C(F)(F)F)c3)CC2)c2cccnc2c1O,-18.5% (inactive)
12,C=CCn1c(SCC(=O)N2N=C(c3ccco3)CC2c2ccco2)nnc1-c1ccncc1 (stereo not given),-5.2% (inactive)
13,Cc1c(C(=O)c2ccc(Cl)cc2[N+](=O)[O-])c2ccccn2c1CCC#N,2.8% (inactive)
14,CCOc1cc(NC(=S)NCc2ccco2)c(OCC)cc1NC(=O)CC,-7.1% (inactive)
15,Cc1ccc(S(=O)(=O)c2cc3c(=O)n4ccccc4nc3n(Cc3ccco3)c2=N)cc1,-2.55% (inactive)
16,Cc1ccc(C)c(-c2nc3ccc(N)cc3[nH]2)c1,57% (active)
17,Oc1ccc(/C=N/Nc2cc(N3CCCC3)nc(N3CCCC3)n2)cc1,6.25% (inactive)
18,CCCCCCCn1c(NC(=O)CC)nc2ccccc21,4.3% (inactive)
19,CC1=NN(c2ccccc2)C(=O)/C1=C\c1cn(CCC#N)nc1-c1ccc(Cl)cc1,-15.8% (inactive)
20,S=C(Nc1ccc2nsnc2c1)NC1CCCCC1,10.2% (inactive)
21,CCOC(=O)c1c(C)oc2c1c(C=NCCO)c(O)c1ccccc12,5.4% (inactive)
22,O=C1C=C(O)c2c(O)cccc2C1=O,-24.9% (inactive)
23,CCCCCCC#Cc1cncc(C(=O)NNC(=O)Nc2cc(Cl)cc(Cl)c2)c1,-17% (inactive)

row,SMILES,inhibition
1,Cc1cc(=O)oc2cc(OCc3ccc(C(=O)OCC(=O)Nc4ccc(N(C)C)cc4)cc3)ccc12,11.7% (inactive)
2,O=C(Nc1ccccc1)Nc1ccno1,47.1% (active)
3,Fc1cccc(-n2c(-c3cccs3)nc3nc4ccccc4nc32)c1,30.1% (active)
4,O=C(N/N=C/c1ccc(F)cc1)c1cc(-c2ccco2)nc2ccccc12,13% (inactive)
5,CCN(CC(=O)c1c(N)n(C)c(=O)n(C)c1=O)c1cccc2ccccc12,11.8% (inactive)
6,N#Cc1cnn2c(-c3ccccc3)ccnc12,36.5% (active)
7,Cc1cc2n(n1)SC(Nc1cccc3ccccc13)N2 (stereo not given),-6.45% (inactive)
8,COc1ccc(C=Nc2cccc3ncccc23)cc1,-4.65% (inactive)
9,COc1ccc(CC2=C(O)c3ccccc3C(=O)C2=O)cc1,-7.05% (inactive)
10,Nc1ccc2c(c1)C/C(=C/c1ccco1)C2=O,62.9% (active)
11,Oc1ccc(Br)cc1CNc1cccc2cccnc12,-17.6% (inactive)
12,CC1(OC(=O)c2cccs2)C(=O)C=C2C=C3CCCN3C=C2C1=O (stereo not given),7.4% (inactive)
13,C/C(=N\NC(=O)CNc1cccc2ccccc12)c1ccccc1,18% (inactive)
14,COc1ccccc1/C=N/Nc1cc(N(C)C)nc(N(C)C)n1,11.9% (inactive)
15,Cc1ccc(Sc2cc(NCCCO)c([N+](=O)[O-])c3nonc23)cc1,0.15% (inactive)
16,CCn1c2ccccc2c2c3ncc4cccn4c3ccc21,31.1% (active)
17,Cc1cccc(C(=O)NC2C(=O)NNC2c2ccc(Cl)cc2)c1 (stereo not given),-5.5% (inactive)
18,CCOc1cc(C2c3c(oc4ccccc4c3=O)C(=O)N2c2nccs2)ccc1O (stereo not given),-2.15% (inactive)
19,Cn1c(CNc2ccc(O)cc2)nc2ccccc21,-19.7% (inactive)
20,COc1ccccc1CCn1c(N)c(C#N)c2nc3ccccc3nc21,17.6% (inactive)
21,CCc1c(C)c2cc(Cl)c(O)c(CN(C)C)c2oc1=O,37.2% (active)
22,CC1N(C)c2cccc3cccc(c23)N1C,-9.25% (inactive)
23,COCCNC(=O)CCC1CCN(Cc2ccc(-c3ccccc3)cc2)CC1,65.5% (active)

row,SMILES,inhibition
1,Cc1ccc(-n2nc(C)c3c2OC(N)=C(C#N)C3c2ccc(C)o2)cc1 (stereo not given),-11.4% (inactive)
2,CCc1cccc(NC(=S)Nc2cccc3ccccc23)c1,2.95% (inactive)
3,NC1=NC(=O)/C(=C\c2ccco2)S1,16.6% (inactive)
4,COc1ccc2c(c1)CC/C(=C\Nc1ccc3c(c1)OCO3)C2=O,-3.55% (inactive)
5,CC1=NOC(=O)/C1=C\c1ccc(-c2cc(Cl)ccc2Cl)o1,11% (inactive)
6,CN(C)c1cccc(C(=O)OCc2cc(=O)oc3cc(O)ccc23)c1,3.4% (inactive)
7,O=C(NCc1ccco1)Nc1ccc2snnc2c1,38.8% (active)
8,NC(=O)CC(NC(=O)Cc1ccc(Br)cc1)c1ccc(N2CCC(Br)CC2)c([N+](=O)[O-])c1 (stereo not given),4.65% (inactive)
9,COc1cc(/C=C2/C(=O)N(c3ccc([N+](=O)[O-])cc3)N=C2N2CCOCC2)ccc1O,-19.4% (inactive)
10,O=C(NCCc1csc(-c2ccccc2)n1)c1c(F)cccc1Cl,-9.35% (inactive)
11,Nc1ccc(Br)c2cccnc12,11.4% (inactive)
12,CCOc1ccc(-n2c(SCC(=O)Nc3ccc(CC)cc3)nc3n[nH]c(C)c3c2=N)cc1,23.6% (inactive)
13,CC1=NN(c2ccccc2)C(=O)/C1=C/c1ccc(Cl)cc1,-10.2% (inactive)
14,Cc1ccc(-n2nc3ccc(N)cc3n2)c(C)c1,59.3% (active)
15,COCCn1c(N)c(C#N)c2nc3ccccc3nc21,43.9% (active)
16,Fc1cccc(Cl)c1C1Nc2cccc3cccc(c23)N1,-14.8% (inactive)
17,CC1=NN(c2ccc(Cl)cc2)C(=O)C1C(c1cccc(O)c1)c1c(C)[nH]n(-c2ccc(Cl)cc2)c1=O (stereo not given),-23.6% (inactive)
18,S=c1[nH]nc(-c2cccnc2)n1/N=C/C=C/c1ccco1,-1.7% (inactive)
19,COc1ccc(/C=C/c2cc(C(=O)O)c3ccccc3n2)cc1,68.2% (active)
20,CN(NC(=O)c1ccc(Cl)cc1)c1ncc(C(F)(F)F)cc1Cl,4.95% (inactive)
21,COCCCNC(=O)c1c(N)n(-c2ccccc2)c2nc3ccccc3nc12,33.6% (active)
